Consider 7 compounds from ChEMBL document CHEMBL1961873, “Compounds: GSK PKIS; Assays: Nanosyn kinase panel” (2012).

Structures are written as SMILES.

As usually defined, the inhibition is the change of the read-out against control, counted positive when it falls.

In experiment [1] the target is Tyrosine-protein kinase Fer (Homo sapiens) (UniProt P16591). The settings on record: at 1 µM.
For experiment [2], the target named is Tyrosine-protein kinase Fes/Fps (Homo sapiens) (UniProt P07332). The following applies: at 0.1 µM.
Experiment [3] has the same target. The settings on record: at 1 µM.
Experiment [4] has as its target Fibroblast growth factor receptor 1 (Homo sapiens) (UniProt P11362). The settings on record: at 0.1 µM.
Experiment [5] concerns the target Fibroblast growth factor receptor 2 (Homo sapiens) (UniProt P21802). The following applies: at 0.1 µM.
For experiment [6] the target is unchanged. The settings on record: at 1 µM.
Experiment [7] addresses Fibroblast growth factor receptor 3 (Homo sapiens) (UniProt P22607). The following applies: at 0.1 µM.
Experiment [8] shares this target. The following applies: at 1 µM.
The target of experiment [9] is Fibroblast growth factor receptor 4 (Homo sapiens) (UniProt P22455). The following applies: at 0.1 µM.
For experiment [10] the target is unchanged. The following applies: at 1 µM.
In experiment [11] the target is Tyrosine-protein kinase Fgr (Homo sapiens) (UniProt P09769). The following applies: at 0.1 µM.
Experiment [12] has the same target. The following applies: at 1 µM.
The target in experiment [13] is Vascular endothelial growth factor receptor 1 (Homo sapiens) (UniProt P17948). The following applies: at 0.1 µM.
Experiment [14] has the same target. The following applies: at 1 µM.
The target of experiment [15] is Receptor-type tyrosine-protein kinase FLT3 (Homo sapiens) (UniProt P36888). The following applies: at 0.1 µM.
Experiment [16] shares this target. The settings on record: at 1 µM.
Experiment [17] concerns T1, Receptor-type tyrosine-protein kinase FLT3 (Homo sapiens), P36888 [D835Y].
T1 sequence (whole entry): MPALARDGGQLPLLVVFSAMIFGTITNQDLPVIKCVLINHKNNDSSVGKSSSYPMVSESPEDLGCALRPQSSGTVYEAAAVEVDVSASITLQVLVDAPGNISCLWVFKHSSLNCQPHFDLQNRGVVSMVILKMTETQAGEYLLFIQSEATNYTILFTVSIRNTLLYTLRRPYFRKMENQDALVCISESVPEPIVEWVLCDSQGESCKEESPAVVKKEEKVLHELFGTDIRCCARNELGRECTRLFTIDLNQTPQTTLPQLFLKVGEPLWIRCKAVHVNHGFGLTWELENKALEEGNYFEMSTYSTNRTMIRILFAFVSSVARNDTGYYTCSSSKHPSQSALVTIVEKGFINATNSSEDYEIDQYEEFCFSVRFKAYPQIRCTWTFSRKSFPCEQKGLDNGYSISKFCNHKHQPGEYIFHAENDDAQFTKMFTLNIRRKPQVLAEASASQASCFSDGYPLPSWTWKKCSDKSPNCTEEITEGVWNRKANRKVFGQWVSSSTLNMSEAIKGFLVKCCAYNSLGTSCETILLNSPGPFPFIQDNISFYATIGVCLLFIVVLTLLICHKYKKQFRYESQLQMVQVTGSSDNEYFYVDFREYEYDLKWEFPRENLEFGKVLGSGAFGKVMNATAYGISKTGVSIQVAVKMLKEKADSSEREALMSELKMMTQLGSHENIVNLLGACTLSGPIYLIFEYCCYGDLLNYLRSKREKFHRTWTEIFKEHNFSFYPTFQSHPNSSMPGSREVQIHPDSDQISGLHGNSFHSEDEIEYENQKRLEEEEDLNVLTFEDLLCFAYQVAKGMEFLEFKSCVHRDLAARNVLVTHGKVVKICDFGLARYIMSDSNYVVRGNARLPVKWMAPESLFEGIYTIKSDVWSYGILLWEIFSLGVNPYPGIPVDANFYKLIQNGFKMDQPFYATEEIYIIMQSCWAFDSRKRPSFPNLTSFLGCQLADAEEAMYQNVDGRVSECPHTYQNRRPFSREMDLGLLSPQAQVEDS
The settings on record: at 0.1 µM.

Experiment [18] concerns the target Non-receptor tyrosine-protein kinase TYK2 (Homo sapiens) (UniProt P29597). The following applies: at 1 µM.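 Note: values are mean percent inhibition of TYK2 kinase.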
Experiment [19] has as its target T2, Tyrosine-protein kinase receptor TYRO3 (Homo sapiens) (UniProt Q06418).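 Note: reported percentages are averaged inhibition values of TYRO3 kinase activity.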
T2 sequence (whole entry): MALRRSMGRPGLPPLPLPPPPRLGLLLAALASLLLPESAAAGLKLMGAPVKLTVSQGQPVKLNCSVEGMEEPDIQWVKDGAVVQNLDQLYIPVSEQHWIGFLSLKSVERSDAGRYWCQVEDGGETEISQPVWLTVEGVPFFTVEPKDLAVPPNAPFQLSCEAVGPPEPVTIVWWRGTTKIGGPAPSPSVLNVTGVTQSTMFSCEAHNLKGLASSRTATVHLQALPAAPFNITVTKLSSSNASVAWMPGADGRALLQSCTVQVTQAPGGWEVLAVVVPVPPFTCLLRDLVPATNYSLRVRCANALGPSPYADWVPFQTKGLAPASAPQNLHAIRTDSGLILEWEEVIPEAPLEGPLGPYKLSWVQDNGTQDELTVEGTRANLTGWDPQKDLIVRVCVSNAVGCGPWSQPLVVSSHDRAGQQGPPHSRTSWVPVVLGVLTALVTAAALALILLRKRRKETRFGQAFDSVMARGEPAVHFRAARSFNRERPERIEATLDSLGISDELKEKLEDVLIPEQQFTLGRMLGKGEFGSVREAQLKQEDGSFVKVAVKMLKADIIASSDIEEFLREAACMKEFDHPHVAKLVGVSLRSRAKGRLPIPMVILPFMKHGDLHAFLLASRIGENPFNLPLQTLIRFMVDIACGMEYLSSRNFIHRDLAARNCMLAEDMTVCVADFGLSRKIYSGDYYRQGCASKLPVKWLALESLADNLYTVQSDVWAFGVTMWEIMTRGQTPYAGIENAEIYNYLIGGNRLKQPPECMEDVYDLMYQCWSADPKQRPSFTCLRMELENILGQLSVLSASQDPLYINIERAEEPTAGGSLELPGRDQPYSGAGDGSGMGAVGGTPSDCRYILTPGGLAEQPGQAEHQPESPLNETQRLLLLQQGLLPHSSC
The settings on record: at 0.1 µM.

In experiment [20] the target is Fibroblast growth factor receptor 1 (Homo sapiens) (UniProt P11362). The settings on record: at 1 µM.

Chain of Fibroblast growth factor receptor 2 (Homo sapiens) (P21802 22-821 limits assumed): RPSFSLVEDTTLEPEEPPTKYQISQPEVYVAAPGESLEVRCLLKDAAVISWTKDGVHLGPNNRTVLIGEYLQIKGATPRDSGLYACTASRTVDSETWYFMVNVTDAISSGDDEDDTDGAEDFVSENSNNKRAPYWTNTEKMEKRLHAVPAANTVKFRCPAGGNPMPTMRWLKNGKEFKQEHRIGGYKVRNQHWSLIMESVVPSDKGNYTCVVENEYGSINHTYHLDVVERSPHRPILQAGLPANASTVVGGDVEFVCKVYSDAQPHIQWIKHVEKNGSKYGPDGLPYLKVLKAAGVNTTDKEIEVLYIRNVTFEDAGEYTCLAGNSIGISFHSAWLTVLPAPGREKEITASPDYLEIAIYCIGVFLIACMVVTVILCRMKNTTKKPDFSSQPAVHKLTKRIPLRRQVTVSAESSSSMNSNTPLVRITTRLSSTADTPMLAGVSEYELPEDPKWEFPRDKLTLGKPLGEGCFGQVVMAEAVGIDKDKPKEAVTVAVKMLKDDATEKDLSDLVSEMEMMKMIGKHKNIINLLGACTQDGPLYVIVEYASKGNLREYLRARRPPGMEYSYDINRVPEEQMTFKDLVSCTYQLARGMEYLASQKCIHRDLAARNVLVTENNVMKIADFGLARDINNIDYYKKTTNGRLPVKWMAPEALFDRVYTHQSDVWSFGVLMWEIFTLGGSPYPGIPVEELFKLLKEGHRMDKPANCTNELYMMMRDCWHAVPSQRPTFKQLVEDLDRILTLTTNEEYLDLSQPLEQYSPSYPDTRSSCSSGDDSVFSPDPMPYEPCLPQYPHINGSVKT
Chain of Fibroblast growth factor receptor 3 (Homo sapiens) (P22607 23-806 limits assumed): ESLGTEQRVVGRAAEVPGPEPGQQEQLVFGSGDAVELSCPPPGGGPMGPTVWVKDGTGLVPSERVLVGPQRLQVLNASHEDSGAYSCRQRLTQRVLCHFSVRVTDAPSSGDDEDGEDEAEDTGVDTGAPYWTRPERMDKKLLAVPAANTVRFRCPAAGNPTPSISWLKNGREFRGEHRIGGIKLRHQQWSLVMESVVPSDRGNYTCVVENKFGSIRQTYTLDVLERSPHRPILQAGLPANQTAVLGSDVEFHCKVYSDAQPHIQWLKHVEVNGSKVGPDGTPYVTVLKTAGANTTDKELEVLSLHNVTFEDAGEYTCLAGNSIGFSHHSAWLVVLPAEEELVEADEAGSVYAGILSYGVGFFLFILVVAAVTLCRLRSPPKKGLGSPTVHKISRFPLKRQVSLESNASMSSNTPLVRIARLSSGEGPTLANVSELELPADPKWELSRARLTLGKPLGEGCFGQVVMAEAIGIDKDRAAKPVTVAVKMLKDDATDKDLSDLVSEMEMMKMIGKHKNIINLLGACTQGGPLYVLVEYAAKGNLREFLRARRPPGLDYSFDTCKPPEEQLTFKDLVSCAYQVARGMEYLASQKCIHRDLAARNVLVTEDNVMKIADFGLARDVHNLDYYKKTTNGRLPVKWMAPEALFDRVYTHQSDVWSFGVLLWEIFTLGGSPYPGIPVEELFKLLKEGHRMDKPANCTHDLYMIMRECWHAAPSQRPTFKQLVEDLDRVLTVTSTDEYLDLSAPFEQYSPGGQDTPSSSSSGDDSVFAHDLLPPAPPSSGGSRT
Chain of Fibroblast growth factor receptor 4 (Homo sapiens) (P22455 22-802 limits assumed): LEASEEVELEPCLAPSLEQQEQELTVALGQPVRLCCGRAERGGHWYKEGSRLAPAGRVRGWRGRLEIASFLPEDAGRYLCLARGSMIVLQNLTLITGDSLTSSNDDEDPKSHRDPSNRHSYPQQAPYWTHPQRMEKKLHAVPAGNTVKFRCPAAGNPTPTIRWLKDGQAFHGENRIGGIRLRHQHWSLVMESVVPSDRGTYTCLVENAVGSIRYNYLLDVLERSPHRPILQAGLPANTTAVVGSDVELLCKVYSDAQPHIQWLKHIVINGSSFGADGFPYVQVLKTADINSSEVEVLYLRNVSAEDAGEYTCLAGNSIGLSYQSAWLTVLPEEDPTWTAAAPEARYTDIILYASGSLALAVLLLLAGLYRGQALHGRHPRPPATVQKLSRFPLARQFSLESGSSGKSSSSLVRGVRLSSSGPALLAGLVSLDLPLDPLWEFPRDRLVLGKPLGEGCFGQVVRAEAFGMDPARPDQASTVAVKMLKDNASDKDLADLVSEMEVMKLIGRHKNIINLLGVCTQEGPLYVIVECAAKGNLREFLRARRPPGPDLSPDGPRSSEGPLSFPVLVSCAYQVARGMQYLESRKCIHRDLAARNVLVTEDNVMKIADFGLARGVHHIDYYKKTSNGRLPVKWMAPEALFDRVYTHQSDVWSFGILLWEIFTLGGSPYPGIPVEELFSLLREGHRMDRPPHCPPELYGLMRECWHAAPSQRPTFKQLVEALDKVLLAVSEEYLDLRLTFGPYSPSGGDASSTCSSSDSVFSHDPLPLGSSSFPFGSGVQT
Chain of Tyrosine-protein kinase Fgr (Homo sapiens) (P09769 2-529 limits assumed): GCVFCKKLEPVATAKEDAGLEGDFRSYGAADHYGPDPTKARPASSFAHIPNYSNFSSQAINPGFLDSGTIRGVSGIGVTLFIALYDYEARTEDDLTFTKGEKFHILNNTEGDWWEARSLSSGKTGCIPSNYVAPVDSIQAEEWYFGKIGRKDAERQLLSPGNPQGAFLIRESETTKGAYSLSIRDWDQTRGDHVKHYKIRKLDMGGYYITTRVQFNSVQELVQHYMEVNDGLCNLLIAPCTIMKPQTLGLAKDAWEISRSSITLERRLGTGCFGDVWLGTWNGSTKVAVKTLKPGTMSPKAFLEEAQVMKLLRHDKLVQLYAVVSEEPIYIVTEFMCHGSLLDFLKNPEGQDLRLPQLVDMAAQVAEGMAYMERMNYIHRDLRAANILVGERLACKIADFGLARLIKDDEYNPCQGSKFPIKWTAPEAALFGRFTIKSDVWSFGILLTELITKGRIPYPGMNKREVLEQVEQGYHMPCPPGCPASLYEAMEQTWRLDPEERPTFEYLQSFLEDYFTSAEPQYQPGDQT
Chain of Tyrosine-protein kinase Fes/Fps (Homo sapiens) (P07332 whole entry): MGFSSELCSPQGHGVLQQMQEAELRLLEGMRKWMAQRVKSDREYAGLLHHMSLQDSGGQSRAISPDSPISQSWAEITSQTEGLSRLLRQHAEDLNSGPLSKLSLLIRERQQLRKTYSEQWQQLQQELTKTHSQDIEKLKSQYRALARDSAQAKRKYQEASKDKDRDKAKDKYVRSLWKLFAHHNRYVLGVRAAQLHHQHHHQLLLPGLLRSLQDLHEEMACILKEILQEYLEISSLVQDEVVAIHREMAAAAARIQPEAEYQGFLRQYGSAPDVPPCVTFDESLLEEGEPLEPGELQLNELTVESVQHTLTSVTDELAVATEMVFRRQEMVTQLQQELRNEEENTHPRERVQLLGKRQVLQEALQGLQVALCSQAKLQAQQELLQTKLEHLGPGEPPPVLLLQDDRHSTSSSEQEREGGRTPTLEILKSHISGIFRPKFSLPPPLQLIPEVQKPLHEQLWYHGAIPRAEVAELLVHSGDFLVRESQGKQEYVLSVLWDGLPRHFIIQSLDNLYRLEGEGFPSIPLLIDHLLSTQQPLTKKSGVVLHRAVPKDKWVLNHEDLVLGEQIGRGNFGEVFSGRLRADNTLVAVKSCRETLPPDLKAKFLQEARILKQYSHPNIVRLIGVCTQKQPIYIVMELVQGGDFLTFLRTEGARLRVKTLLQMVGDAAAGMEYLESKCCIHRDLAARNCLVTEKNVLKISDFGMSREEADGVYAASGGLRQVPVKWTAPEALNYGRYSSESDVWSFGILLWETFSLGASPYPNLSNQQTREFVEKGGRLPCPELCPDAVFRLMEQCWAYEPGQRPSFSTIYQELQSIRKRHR
Chain of Vascular endothelial growth factor receptor 1 (Homo sapiens) (P17948 whole entry): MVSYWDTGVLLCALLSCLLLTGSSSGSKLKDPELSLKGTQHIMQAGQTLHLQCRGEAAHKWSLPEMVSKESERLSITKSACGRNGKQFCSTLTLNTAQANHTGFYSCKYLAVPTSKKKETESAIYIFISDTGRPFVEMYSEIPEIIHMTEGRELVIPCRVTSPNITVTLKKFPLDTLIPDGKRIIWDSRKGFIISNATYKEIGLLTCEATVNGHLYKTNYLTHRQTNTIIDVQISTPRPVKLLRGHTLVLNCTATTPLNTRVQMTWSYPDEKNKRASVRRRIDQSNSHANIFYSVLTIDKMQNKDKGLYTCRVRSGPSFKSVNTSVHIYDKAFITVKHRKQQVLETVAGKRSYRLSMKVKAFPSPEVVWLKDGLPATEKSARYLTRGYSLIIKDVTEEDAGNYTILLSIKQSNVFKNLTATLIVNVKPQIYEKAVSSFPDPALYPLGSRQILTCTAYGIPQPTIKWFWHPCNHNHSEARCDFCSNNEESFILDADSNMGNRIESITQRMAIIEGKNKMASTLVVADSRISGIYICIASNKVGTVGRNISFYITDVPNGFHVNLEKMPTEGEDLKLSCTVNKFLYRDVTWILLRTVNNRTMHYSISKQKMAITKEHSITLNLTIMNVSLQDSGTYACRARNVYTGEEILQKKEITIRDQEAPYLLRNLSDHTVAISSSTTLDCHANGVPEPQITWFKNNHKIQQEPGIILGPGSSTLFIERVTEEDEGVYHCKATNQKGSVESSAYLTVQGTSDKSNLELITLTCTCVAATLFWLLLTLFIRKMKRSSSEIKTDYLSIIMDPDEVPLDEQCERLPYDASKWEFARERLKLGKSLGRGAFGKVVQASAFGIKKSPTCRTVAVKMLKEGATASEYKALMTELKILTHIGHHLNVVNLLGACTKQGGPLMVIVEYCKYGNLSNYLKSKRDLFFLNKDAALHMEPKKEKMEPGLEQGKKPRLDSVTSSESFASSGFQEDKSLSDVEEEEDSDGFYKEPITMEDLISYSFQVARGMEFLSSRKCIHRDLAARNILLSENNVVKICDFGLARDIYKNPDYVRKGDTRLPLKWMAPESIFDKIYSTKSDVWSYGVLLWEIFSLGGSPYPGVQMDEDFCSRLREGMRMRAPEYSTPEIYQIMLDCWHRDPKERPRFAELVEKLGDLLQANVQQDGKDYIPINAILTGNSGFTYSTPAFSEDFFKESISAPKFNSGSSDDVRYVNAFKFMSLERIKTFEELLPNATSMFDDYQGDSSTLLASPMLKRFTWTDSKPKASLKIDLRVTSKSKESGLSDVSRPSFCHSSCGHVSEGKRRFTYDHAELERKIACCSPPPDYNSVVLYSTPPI

Turning to `Cc1nn(C)c2cc(N(C)c3ccnc(Nc4cccc(S(N)(=O)=O)c4)n3)ccc12`, the inhibition in [1] was 35.8%; in experiment [2] it was 2.04%; in [3], 6.14%; in experiment [4] it was -0.21%; in experiment [5] it was 5.4%; in experiment [6], 20.7%. Besides, the inhibition is 3.96% in experiment [7]; 11.4% in experiment [8]; -9.61% in [9]; 0.29% in experiment [10]; 14.8% in experiment [11]; 48% in experiment [12]. For the same compound, the inhibition in experiment [13] was 2.5%; in experiment [14] it was 30%; in experiment [15], 2.69%; in experiment [16], 15.4%; in experiment [17], 2.72%; in [18] it was 2.39%. Moreover, the inhibition in experiment [19] came to 6.07%.
For `CS(=O)(=O)CCNCc1ccc(-c2ccc3ncnc(Nc4ccc(OCc5cccc(F)c5)c(C(F)(F)F)c4)c3c2)o1`, the inhibition was 1.93% in experiment [1]; 2.48% in [2]; 2.85% in experiment [3]; -1.13% in [4]; 2.33% in experiment [20]; 3.18% in experiment [5]. Besides, the inhibition in experiment [6] was 4.51%; in experiment [7], 4.79%; in experiment [8], 3.38%; in [10] it was -0.05%; in experiment [11] it was 3.99%; in [12] it was 2.16%. In addition, the inhibition is -0.83% in experiment [13]; -0.68% in [14]; 1% in experiment [15]; 1.21% in [16]; -2.74% in experiment [17]; -3.56% in experiment [18]. Moreover, the inhibition in [19] was 3.52%.
`Nc1ncnc2occ(-c3ccc(NC(=O)Nc4cccc(C(F)(F)F)c4)cc3)c12`: the inhibition was 33.6% in [1]; 3.8% in experiment [2]; 4.91% in [3]; 8.01% in [4]; 38.2% in experiment [20]; 15.8% in experiment [5]. Also, the inhibition in experiment [6] is 52.5%; in experiment [7], 7.97%; in experiment [8], 34.4%; in [9], -1%; in experiment [10], 13.3%; in experiment [11] it was 3.07%. For the same compound, the inhibition in experiment [12] amounted to 25.1%; in experiment [13], 56%; in experiment [14] it was 91%; in [15] it was 85.3%; in experiment [16], 93.9%; in experiment [17], 18.4%. Moreover, the inhibition in [18] is -3.79%; in [19], 3.18%.
Turning to `Cc1cccc(-c2n[nH]cc2-c2ccc3ncccc3n2)n1`, the inhibition in [1] was 0.01%; in experiment [2], 0.45%; in experiment [3] it was -0.18%; in [4], -0.21%; in experiment [20] it was 8.38%; in [5] it was 0.62%. Besides, the inhibition is 5.35% in [6]; 1.61% in experiment [7]; 4.89% in experiment [8]; 3.49% in experiment [9]; 1.18% in experiment [10]; 2.06% in experiment [11]. In addition, the inhibition is 4.41% in experiment [12]; 3.33% in experiment [13]; 29.2% in [14]; -1.33% in experiment [15]; -0.33% in experiment [16]; -5.04% in experiment [17]. Further, the inhibition in experiment [18] was 0.67%; in experiment [19] it was 0.27%.
`N#Cc1c(NC(=O)c2cccc3ccccc23)sc2c1CCCC2`: the inhibition in [1] worked out at 1.93%; in experiment [2], 2.2%; in experiment [3] it was 2.36%; in [4] it was 0.22%; in [20], 2.06%; in [5], 1.68%. Moreover, the inhibition in [6] was 4.84%; in experiment [7], 5.84%; in experiment [8] it was 4.55%; in experiment [9], -2.84%; in [10], -0.35%; in experiment [11], 1.53%. For the same compound, the inhibition in experiment [12] is 5.24%; in experiment [13] it was -0.49%; in [14] it was 0.41%; in experiment [15], 2.28%; in experiment [16], 2.23%; in experiment [17], 3.1%. Further, the inhibition in experiment [18] was -3.92%; in [19], 2.98%.
With `NS(=O)(=O)c1ccc(N/N=C2\C(=O)Nc3ccc(C(=O)NCCc4c[nH]cn4)cc32)cc1`, the inhibition in experiment [2] was found to be 5.34%; in experiment [3] it was 8.37%; in experiment [4], 3.36%; in [20] it was 12.1%; in [5], 7.55%; in [6], 11.5%. Moreover, the inhibition in experiment [7] amounted to 6.41%; in experiment [8] it was 7.55%; in experiment [9], 4.66%; in [10], 2.39%; in [11] it was 4.54%; in [12] it was 19.1%. Moreover, the inhibition in experiment [13] was 2.21%; in [14], 10.7%; in experiment [15] it was 7.03%; in [16], 23.4%; in experiment [17] it was 8.84%; in [18] it was 0.3%. The inhibition in experiment [19] was found to be 5.07%.
Regarding `NC(=O)c1cccc(Nc2nccc(Nc3cccc4[nH]ncc34)n2)c1`, the inhibition is 21.9% in [1]; -2.33% in [2]; 10.9% in experiment [3]; -5.24% in [4]; 9.11% in experiment [20]; -1.94% in experiment [5]. The inhibition in experiment [6] was 13.1%; in [7], -3.38%; in [8], 4.68%; in [9] it was 1.28%; in [10], 6.94%; in experiment [11], 53.6%. Also, the inhibition in [12] was determined as 76.7%; in experiment [13], 2.24%; in [14], 29.2%; in experiment [15] it was 6.63%; in experiment [16], 48%; in [17], 10.4%. The inhibition in experiment [18] turned out to be 39.1%; in experiment [19] it was 9.98%.
